Source: PubChem BioAssay

Assays:
[1] = test system: Human papillomavirus type 1a protein E7 (residues 44-93); experiment: HPV1a E7 fragment binders on microarrays, primary screen, biochemical, small-molecule microarray, residues 44-93, 635 nm fluorescence (AID 1108); conditions: small-molecule microarray binding, fluorescence 635 nm; higher = more signal;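 note: E7 fragment applied at 1 µg/mL in TBST for 1 h at 4 C; score combines spot fluorescence with its signal to noise ratio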
[2] = modulators of HCV replicon luciferase signal, primary screen, HCV replication inhibitor project, Huh7 cells, luciferase reporter (AID 1109); conditions: 48 h, higher = more signal;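 note: huh7 hepatoma cells harbouring a luciferase neomycin HCV replicon reporter; luciferase luminescence as measure of HCV replicon replication; test concentration not given here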
[3] = target: Left-right determination factor 2 (Homo sapiens) (UniProt O00292); experiment: LEFTY2 binders on small-molecule microarrays, primary screen, biochemical, small-molecule microarray, 635 nm fluorescence scan (AID 1110); conditions: LEFTY2 binding, higher = more signal
[4] = target: Calmodulin-1 (Homo sapiens) (UniProt P0DP23); experiment: CALM1 binders on microarrays, EGTA buffer, profiling panel, biochemical, small-molecule microarray, Cy5-labelled CALM1 (AID 1111); conditions: Cy5-CALM1 binding fluorescence, higher = more signal;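 note: labelled calmodulin applied in Tris saline Tween buffer holding calcium plus EGTA and DTT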
[5] = target: Calmodulin-1 (Homo sapiens) (UniProt P0DP23); experiment: calcium-bound CALM1 binders on microarrays, profiling panel, artefact control for SMM control-protein annotation, biochemical, small-molecule microarray, Cy5-labelled CALM1, plus calcium (AID 1112); conditions: Cy5-CALM1 binding fluorescence, higher = more signal;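 note: score merges spot fluorescence with signal to noise from triplicate slides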
[6] = small-molecule microarray binders of probe aWnt5a, primary screen, biochemical, biotinylated probe, 635/667 nm fluorescence (AID 1113); conditions: higher = more signal;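 note: score merges 667 nm fluorescence intensity with signal-to-noise per printed feature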
[7] = small-molecule microarray binders of probe aShh, primary screen, biochemical, biotinylated probe, 635/667 nm fluorescence (AID 1114); conditions: higher = more signal;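 note: probe is biotin-labelled aShh protein from a stem cell growth factor screen; measures binding of labelled protein to compounds printed on the slide; score merges feature fluorescence at 667 nm with signal-to-noise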
[8] = small-molecule microarray binders of probe aNog, primary screen, biochemical, biotinylated probe, 635/667 nm fluorescence (AID 1115); conditions: higher = more signal;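 note: probe is biotinylated aNog protein used at 0.15 µg/mL for 1 h at 4 C; z-score combines 667 nm fluorescence of each spot with its signal to noise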
[9] = target: Torsin-1A-interacting protein 1 (Homo sapiens) (UniProt Q5JTV8); experiment: LAP1 binders from COS7 cell lysate, primary screen, small-molecule microarray, 635/667 nm fluorescence (AID 1116); conditions: COS7-hLAP1 lysate binding, 635 nm fluorescence, higher = more signal
[10] = target: Alpha-bungarotoxin (Bungarus multicinctus) (UniProt P60615); experiment: alpha-bungarotoxin binders on microarray, profiling panel, artefact control for SMM control protein annotation, biochemical, small-molecule microarray, Alexa647 label, 635/667 nm fluorescence (AID 1117); conditions: alpha-BTX-A647 binding fluorescence, higher = more signal
Chain of Alpha-bungarotoxin (Bungarus multicinctus) (P60615 whole entry, looked up): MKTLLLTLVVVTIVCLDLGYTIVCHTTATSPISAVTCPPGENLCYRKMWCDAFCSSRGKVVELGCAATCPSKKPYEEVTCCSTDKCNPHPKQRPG

Chain of Left-right determination factor 2 (Homo sapiens) (O00292 whole entry, looked up): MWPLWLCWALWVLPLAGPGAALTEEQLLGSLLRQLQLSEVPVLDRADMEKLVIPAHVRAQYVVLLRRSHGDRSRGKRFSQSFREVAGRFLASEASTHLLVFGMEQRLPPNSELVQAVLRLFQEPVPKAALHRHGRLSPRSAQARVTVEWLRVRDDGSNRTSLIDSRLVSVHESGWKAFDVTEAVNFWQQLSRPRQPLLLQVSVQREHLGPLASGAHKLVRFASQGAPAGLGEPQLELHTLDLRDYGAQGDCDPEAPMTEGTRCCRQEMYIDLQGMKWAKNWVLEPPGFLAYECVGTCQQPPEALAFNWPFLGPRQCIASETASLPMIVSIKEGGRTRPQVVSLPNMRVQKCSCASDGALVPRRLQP
Chain of Torsin-1A-interacting protein 1 (Homo sapiens) (Q5JTV8 whole entry, looked up): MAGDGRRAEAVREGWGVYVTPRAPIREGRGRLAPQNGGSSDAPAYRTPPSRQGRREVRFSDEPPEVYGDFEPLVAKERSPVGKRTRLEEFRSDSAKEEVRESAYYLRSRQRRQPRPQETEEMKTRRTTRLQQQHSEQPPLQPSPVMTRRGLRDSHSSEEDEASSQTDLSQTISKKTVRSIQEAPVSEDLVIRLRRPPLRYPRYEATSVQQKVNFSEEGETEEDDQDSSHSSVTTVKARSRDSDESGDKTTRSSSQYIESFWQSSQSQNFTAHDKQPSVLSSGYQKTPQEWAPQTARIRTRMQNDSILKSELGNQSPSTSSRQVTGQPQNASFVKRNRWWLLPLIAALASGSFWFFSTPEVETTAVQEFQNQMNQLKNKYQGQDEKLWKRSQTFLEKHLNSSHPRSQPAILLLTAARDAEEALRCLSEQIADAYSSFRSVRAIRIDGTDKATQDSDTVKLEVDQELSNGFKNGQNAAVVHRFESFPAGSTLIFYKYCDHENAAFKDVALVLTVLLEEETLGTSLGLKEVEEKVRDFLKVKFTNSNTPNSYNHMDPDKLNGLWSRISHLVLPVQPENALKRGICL

SMILES	composite z-score [1]	z-score [2]	composite z-score [3]	composite z-score [4]	composite z-score [5]	composite z-score [6]	composite z-score [7]	composite z-score [8]	composite z-score [9]	composite z-score [10]
COC(=O)[C@]1(Cc2ccccc2CN=[N+]=[N-])N=C(c2ccc(OCCCO)cc2)O[C@@H]1c1ccccc1N=[N+]=[N-]	-0.131	-2.65	-0.0976	-0.0209	-0.307	-0.0346	-0.018	1.03	0.963	0.37
C=CCNC(=O)[C@@H]1[C@H]2C(=O)O[C@H](c3ccccc3)[C@H](c3ccccc3)N2[C@H](c2ccc(OCCO)cc2)[C@@]12C(=O)Nc1ccc(C#CCNC(N)=O)cc12	1.24	-0.658	-0.463	1.47	0.472	-0.0051	-0.349	-0.361	0.0307	0.782
COC(=O)[C@H](Cc1ccccc1)N1CC(C)(OC)O[C@@H](Cc2ccccc2)[C@H]1/C=C/C1CC1 (stereo not given in full)	0.208	-1.84	-0.17	-0.0441	-0.233	-0.0239	-0.198	0.0299	0.726	0.2
CN1C(=O)C2C(C1=O)C1C=C(CCCO)C2C(C2CC2)N1C (stereo not given)	-0.524	0.669	-0.151	0.394	0.535	-0.328	0.0062	-0.0477	2.83	-0.685
COC(=O)C(CC#Cc1ccc2c(c1)[C@]1(C(=O)N2)[C@H](c2ccc(OCCO)cc2)N2[C@H](c3ccccc3)[C@H](c3ccccc3)OC(=O)[C@H]2[C@@H]1C(N)=O)C(=O)OC	1.41	-1.68	-0.584	0.627	-0.113	-0.156	-0.123	-0.14	-0.358	1.4
CC(=O)NCCCC[C@@H]1NC(=O)[C@H]2C[C@@H](C(=O)NCCCCCN)[C@@H](c3ccc(O)cc3)N2C1=O	1.36	0.199	0.777	0.536	0.973	-0.1	-0.0211	-0.221	0.852	0.988
C[C@]1(C(=O)NC2CC2)c2ccccc2C(=O)N(Cc2cc(F)cc(C(F)(F)F)c2)[C@H]1c1ccc(CO)cc1	1.49	-0.782	-1.59	-0.448	0.0045	-0.187	-0.469	-0.658	-0.65	-0.442
C=CCC(OC(C)=O)[C@@H]1[C@@H](N(Cc2cccc3ccccc23)C(=O)c2ccc(C)cc2)c2cc(OCCCO)ccc2N1C(=O)Cc1ccc2ccccc2c1 (stereo not given in full)	-0.857	0.198	-0.163	1.1	0.709	-0.0718	-0.0553	0.0588	0.54	0.273
C=CCOC(=O)[C@H]1[C@@H]2C(=O)O[C@@H](c3ccccc3)[C@@H](c3ccccc3)N2[C@@H](c2ccc(OCCOC(=O)[C@H]3C[C@H]4C(=O)NCC(=O)N4[C@H]3c3cccc(OCCO)c3)cc2)[C@]12C(=O)Nc1ccc(I)cc12	1.23	-0.903	0.541	1.05	0.0934	0.0629	0.131	0.131	1.44	1.08
COc1ccc(C(=O)Nc2cccc(CN3C(=O)[C@]4(O[C@H](CC(=O)N(CCO)Cc5ccccc5)[C@@H]([Si](C)(C)c5ccc(OC)cc5)[C@@H]4C)c4ccccc43)c2)cc1	0.753	-3.73	0.546	-0.0878	-0.342	0.093	-0.0192	-0.0315	0.566	0.696
CC[C@@H]1C=C(C(=O)O)[C@H](c2cccc(Cl)c2)N1S(=O)(=O)c1ccc(C)cc1	1.2	-0.54	-0.8	0.875	0.0755	-0.0758	0.14	0.527	1.09	0.105
